Compounds with a hit are over-represented: about 7.9% of the library has one in this group of screens.
Lassa entry inh = Lassa virus entry inhibition; Lassa virus pseudotype entry inhibition, cell reporter; Potency, µM (top dose mostly 37.9 µM), inactives show top-dose activity change, negative = inhibition, usual class: inhibitors; actives 1.2% (n = 300,000); calls by dose curve; tested in HEK293 cells; note: potency is the fitted concentration of half-maximal effect; nearly all actives have a fitted effect of over 50% in size
MARV entry inh = Marburg virus entry inhibition; Marburg virus pseudotyped entry inhibition, cell reporter; Potency, µM (series often up to 37.8 µM), without a hit: top-dose activity change, negative = inhibition, usual class: inhibitors; actives 1.8% (n = 300,000); calls by dose curve; tested in HEK293 cells; note: potency is the fitted concentration of half-maximal effect
FMDV inh = blocks foot and mouth disease virus | FMDV antiviral cell-based qHTS | Potency, µM (doses to about 57.9 µM), without a hit: at the highest dose activity change, negative = inhibition, usual class: inhibitors | actives 1.2% (n = 410,000); calls by dose curve; tested in HEK293T cells; note: read-out not given here; potency is the fitted concentration of half-maximal effect; nearly all actives have a fitted effect of over 45% in size
HCMV antiviral = human cytomegalovirus inhibition. HFF cells, HCMV-luciferase reporter, 72 h; active compounds read low. activity change, negative = inhibition, % at 57.5 µM. actives 4.5% (n = 410,000); in the data active = activity change below about -60%; inconclusive = no clear call, values can overlap the other calls; inactive = above about -39%
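Luciferase read-out from HCMV-luciferase-infected HFFs (MOI 1 PFU/cell) 72 h post infection at 37C; compounds added after 16 h cell attachment; activity normalized between buffer-only basal and Salinomycin (10uM) inhibitor controls.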
HCV inh = inhibitors of hepatitis C virus infection. Huh7.5.1 HCVcc-Cre infection, luciferase reporter, 44 h. Potency, µM (series often up to 41.8 µM), for the others: at the top dose activity change, negative = inhibition, hits mostly inhibitors. actives 3.4% (n = 340,000); active = well fitted inhibition curve with a large enough effect; inconclusive = small, poorly fitted or top-dose-only effect, or another doubt; inactive = no such curve, though single readings can be large or run the other way; note: potency is the fitted concentration of half-maximal effect
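After 44 h co-culture of compound, cells and HCVcc-Cre (~0.5 moi), substrate is added for 15 min at room temperature and luciferase measured over 15 sec. Cells were seeded at 1,000/well and pre-cultured 4 h.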
Numbers without * were called inactive; ? = inconclusive; . = not tested or not shown; + = active, no number; ! = not confirmed by another sample; [ ] = another dose, or the depositor's remark. % is set by controls: 0 for no effect and ±100 for the full control effect.

SMILES	Lassa entry inh	MARV entry inh	FMDV inh	HCMV antiviral	HCV inh
O=C(NCc1ccc(Cl)cc1)c1cccc(S(=O)(=O)N2CCCC2)c1	.	.	15%	-39	5%
Cn1c(=O)c(C(=O)c2ccccc2)nc2ccccc21	18%	-6%	5%	-4	26%
Cc1ccc(C(=O)Nc2cccc(S(=O)(=O)N3CCCCC3)c2)cc1[N+](=O)[O-]	.	.	?	-34	7.1µM*
C[C@H]1CC[C@H]2C(=O)N(Cc3ccccc3)C[C@H](O)CN2[C@H]1c1cccc(Br)c1	14%[14.3 µM]	-5%[14.2 µM]	.	.	.
C[C@H](CO)N1C[C@H](C)[C@H](CN(C)Cc2ccc(Oc3ccccc3)cc2)Oc2cc(Br)ccc2S1(=O)=O	.	.	-21%	-109*	.
COC(=O)CN1C(C(=O)c2ccccc2)=C(OC(=O)c2ccc(C)cc2)c2ccccc2S1(=O)=O	-10%[46.1 µM]	?	-27%	0	.
O=C(COc1ccc(F)cc1)Nc1ccc(Cl)c(-c2nc3ccccc3[nH]2)c1	?	?	-20%	-31	.
CC(C)(C)c1ccc(OCCOc2ccc(C(C)(C)C)cc2NC=O)c(NC=O)c1	.	.	?	?	10µM*
COc1ccccc1NC(=O)Cn1c(=O)n(Cc2nc(-c3ccccc3)no2)c(=O)c2ccccc21	9%[46.1 µM]	.	-26%	8	.
CC(=O)O[C@@H]1C(CO[Si](C)(C)C(C)(C)C)=C(Br)C(=O)[C@@H]2O[C@]12C	.	-10%[14.2 µM]	.	.	.
O=C(CN1C(=O)NC2(CCCC2)C1=O)N1CCN(S(=O)(=O)c2ccccc2)CC1	6%[46.1 µM]	?	-1%	21	3%
CCOc1ccc(-c2nc(CSCC(=O)NC3CCN(Cc4ccccc4)CC3)c(C)o2)cc1	.	.	?	-94*	.
Cc1ccc(Sc2c(C)nn(C(=O)c3ccc(Br)cc3)c2C)cc1	-3%[46.1 µM]	2%[46.1 µM]	17%	13	.
CCOC(=O)N1CCN(C(=O)c2cc3c(s2)-c2ccc(Cl)cc2S(=O)(=O)C3)CC1	.	.	?	-62*	-9%
O=C(CSc1nc2ccccc2c(=O)n1-c1ccc(F)cc1)Nc1ccc2c(c1)CCC2	?	?	0%	-68*	?
CN1CCN(S(=O)(=O)c2ccc(N(C)Cc3ccc(OC(F)F)cc3)c([N+](=O)[O-])c2)CC1	-14%	?	?	?	11µM*
Cc1ccc(CN2C(=O)N/C(=C\c3ccc(N4CCOCC4)cc3)C2=O)cc1	0.046µM*	8%	-13%	-7	13%
CCOc1cccc(CNCCc2c(C)[nH]c3ccc(OC(F)(F)F)cc23)c1O	.	.	14µM*	-101*	?
Cc1cccc(-n2nc(C)c(C(=O)N3CCN(c4ccccc4)CC3)c2-n2cccc2)c1	-12%[46.1 µM]	.	?	+	.
O=C(NC1=NCCS1)c1ccccc1F	?	3%[14.2 µM]	23%	76	7%
CCc1c(C)nc2ncnn2c1NCc1cccs1	-27%	?	.	-69*	-22%
O=C(NNC1=NS(=O)(=O)c2ccccc21)c1ccc(Cl)cc1	.	.	24%	?	21%
Cc1ccccc1C(=O)Nc1nc2nc(C)c(C)c(=O)n2[nH]1	?	?	-22%	73	.
O=[N+]([O-])c1cc(Br)c(Nc2ccccc2)c([N+](=O)[O-])c1	.	.	?	-85*	?
c1ccc2c(c1)[nH]c1c(C3=NCCC3)nccc12	.	.	.	-1	.
SMILES	Lassa entry inh	MARV entry inh	FMDV inh	HCMV antiviral	HCV inh
O=C(N/N=C/c1cccs1)c1cc(C2CC2)nc2ccccc12	-26%	?	-9%	-22	?
CC1CN(C(=O)c2ccccc2OCc2ccc(Cl)cc2Cl)CC(C)O1 (stereo not drawn)	.	.	-22%	?	14µM*
COc1ccc(-c2[nH]ncc2/C=C(/C#N)C(=O)NC2CCCCCC2)cc1	?	10µM*	-8%	?	22µM*
CCCCn1c(=N)n(CC(O)c2ccccc2)c2ccccc21 (stereo not drawn)	?	13µM*	-17%	?	?
COc1cc(=O)n2c(c1C(=O)NCc1ccco1)CCN(Cc1c(F)cccc1F)CC2	.	.	-17%	.	.
Cc1cc(C)c(S(=O)(=O)NCc2ccncc2)c(C)c1	?	?	-2%	-84*	?
CCN(Cc1ccccc1)S(=O)(=O)c1cc(C(=O)NC(C)C2CC3CCC2C3)ccc1OC (stereo not drawn)	3.2µM*	?	-29%	-88*	11µM*
CC(C)CNS(=O)(=O)c1ccc(S(=O)(=O)N2CCN(C3CCCC3)CC2)cc1	-3%	-27%[46.1 µM]	-13%	-101*	-10%
CCc1cc2c(cc3c(=O)n(CC(=O)NC4CCC(C)CC4)nc(CC)n32)s1 (stereo not drawn)	.	?	38%	90	.
CCc1c(C)sc2c1CCN(Cc1ccc(F)cc1)C2c1ccccc1 (stereo not drawn)	?	.	0%	-98*	.
Cc1nc2nc(C)c(NS(=O)(=O)c3ccc(F)cc3)c(=O)n2[nH]1	-3%[46.1 µM]	20%[46.1 µM]	-11%	11	.
CCN(CC)C(=S)Nc1ccc(Cl)c(Cl)c1	11%	-31%	48%	-66*	?
CC(C)(C)c1ccc(-c2nc3cc(NC(=O)c4cccc(Br)c4)ccc3o2)cc1	10%[46.1 µM]	.	0%	-16	.
Cc1ccc(C(NC(=O)N2CCOCC2)C(Cl)Cl)cc1F (stereo not drawn)	-2%	15%	-11%	-14	14%
COc1cccc(NC(=O)CSc2ncc3c(n2)-c2ccc(Cl)cc2N(C)S3(=O)=O)c1	6%[46.1 µM]	.	2%	14	.
O=C(NCc1ccccn1)c1coc(=O)c(Br)c1	-1%	-13%	20µM*	50	13%
O=C(COc1ccc(C(=O)NCc2cccnc2)cc1)Nc1cccc(C(F)(F)F)c1	-21%	?	?	-38	?
COc1cc(C2C3=C(COC3=O)Oc3cc4c(cc32)OCO4)cc(OC)c1OC(C)=O (stereo not drawn)	?	?	7%	-69*	4%
C[C@H](NC(=O)[C@H]1N2C(=O)c3ccccc3C2SC1(C)C)C(=O)N1CCC[C@H]1C(=O)O (stereo partly drawn)	.	.	-6%	14	1µM*
O=c1cc(-c2ccc(O)c(O)c2)oc2ccc3ccccc3c12	?	?	6.3µM*	-5	?
Cc1ccc(CNC(=O)CCCn2c(=O)c3ccccc3n(CC(=O)C(C)(C)C)c2=O)cc1	?	1%[46.1 µM]	4%	9	.
Cc1ccc(F)c(S(=O)(=O)NC(=O)C2(C)CCN2C(=O)c2ccc(C(F)(F)F)nc2C)c1 (stereo not drawn)	.	.	-12%	-87*	.
O=C(O)C[C@H](C(=O)OCCOc1ccccc1)N1CCOCC1	.	0%	.	.	.
COC(=O)Cn1c(CN(C)Cc2ccccc2)nc2c1c(=O)n(C)c(=O)n2C	.	.	?	-17	-13%
Cc1ccc(Nc2nnc(-c3ccc(N4CCOCC4)c([N+](=O)[O-])c3)c3ccccc23)cc1	?	?	-16%	-89*	25µM*
COc1cc2c(C(F)(F)F)c(-c3ccsc3)oc(=O)c2cc1OC	.	.	0%	-9	5%

Source: PubChem BioAssay (National Center for Advancing Translational Sciences (NCATS))
